Jurkat NFkB inh: inhibitors of the PMA/ionomycin-induced NF-kB reporter in Jurkat cells; AID 435003; PMA/ionomycin-induced NF-kB luciferase reporter, luminescence; actives 0.53% (n = 330,000); inhibition, % at 4 µM; in the data active = inhibition above about 50%
Shn3 inh set2: Schnurri-3 reporter inhibition in Clone20 osteoblasts; Clone20 osteoblast Shn3 3'UTR firefly luciferase, 24 h; AID 588674; actives 0.52% (n = 360,000); inhibition, % at 12.5 µM;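 active = mean inhibition of at least 75% with every replicate also reaching 75%; inconclusive = mean inhibition at least 75% but some replicate below; inactive = mean inhibition below 75%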
Gli-Sufu antag: Gli-Sufu pathway antagonism. Sufu-KO-LIGHT fibroblasts, Gli luciferase reporter luminescence. inhibition, % at 5 µM. actives 0.74% (n = 340,000). AID 588413;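 active = inhibition above about 55%, limit read from the data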
697 NFkB inh: lowers PMA/ionomycin-induced NF-kB signal in 697 B cells; AID 435022; inhibition, % at 4 µM; 697 B-cell NF-kB luciferase reporter, 16 h; actives 0.33% (n = 330,000); in the data active = inhibition above about 35%
aSyn UTR inh: MLPCN primary screen, SNCA 5' untranslated region. alpha-synuclein 5'UTR reporter, inhibitor activity. inhibition, % (tested at 7.5 µM). actives 0.82% (n = 300,000). AID 1813; in the data active = inhibition above about 60%; inconclusive = no clear call, values can overlap the other calls;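 also: H4 neuroglioblastoma cells stably carrying SNCA 5'UTR luciferase fusion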
H9c2 TAG inh: inhibitors of triacylglycerol accumulation; inhibition, % at 12.5 µM; actives 0.66% (n = 230,000); H9c2 cells, Nile Red lipid (TAG) fluorescence; cells loaded with 200 µM oleic acid;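 active = pattern-corrected inhibition of lipid staining of at least 50% with the nuclear-stain viability signal not falling by more than 50%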
697 NFkB conf: lowers PMA/ionomycin-induced NF-kB signal in 697 B cells; AID 449746; shares compounds with 697 NFkB inh; inhibition, % at 4 µM; 697 B-cell NF-kB luciferase, 16 h; actives 35% (n = 2,000); in the data active = inhibition mostly above about 28%, no sharp cut-off; inactive = mostly below about 22%
Hits are given with their value. Sampled rows, rich in hits. Any-hit rate of the full collection: about 2.3%.

Results for CC1CC(C)CN(S(=O)(=O)c2ccc(C(=O)NCCCn3ccnc3)cc2)C1 (stereo not drawn) ?
Jurkat NFkB inh: inactive; Shn3 inh set2: inactive; Gli-Sufu antag: inactive; 697 NFkB inh: 69.6; aSyn UTR inh: 98.1; 697 NFkB conf: 50.3

Results for O=C(CC(c1ccccc1)c1ccccc1)Nc1ncn[nH]1 ?
Jurkat NFkB inh: inactive; Shn3 inh set2: inactive; Gli-Sufu antag: inactive; 697 NFkB inh: inactive; aSyn UTR inh: inactive; H9c2 TAG inh: inactive

Results for COc1ccc(C(=O)Nc2ccc(NC(=O)CSc3nnc(-c4ccncc4)n3C)cc2)cc1 ?
Jurkat NFkB inh: inactive; Shn3 inh set2: inactive; Gli-Sufu antag: inactive; 697 NFkB inh: 38.0; aSyn UTR inh: inactive; 697 NFkB conf: inactive

Results for Cc1ccc2nc(-c3cccc(SC4CCCCC4)c3)c(NCc3ccccc3)n2c1 ?
Jurkat NFkB inh: inactive; Shn3 inh set2: inactive; Gli-Sufu antag: inactive; 697 NFkB inh: inactive; H9c2 TAG inh: inactive

How did O=C(Oc1cccc(-c2cnc3ccccc3n2)c1)c1ccco1 do in these assays?
Jurkat NFkB inh: inactive; Shn3 inh set2: inactive; Gli-Sufu antag: inactive; 697 NFkB inh: inactive; aSyn UTR inh: inactive; H9c2 TAG inh: inactive

Results for C[C@H](CO)N1C[C@H](C)[C@@H](CN(C)C(=O)Nc2ccc3c(c2)OCO3)Oc2c(NC(=O)Nc3ccc(C(F)(F)F)cc3)cccc2C1=O ?
Jurkat NFkB inh: inactive; Shn3 inh set2: inactive; Gli-Sufu antag: inactive; 697 NFkB inh: 45.7; H9c2 TAG inh: inactive; 697 NFkB conf: inactive

What do the screens show for `CC(C)CSc1nnc2c(n1)[nH]c1ccccc12`?
Jurkat NFkB inh: inactive; Shn3 inh set2: inactive; Gli-Sufu antag: inactive; 697 NFkB inh: inactive; aSyn UTR inh: inactive; 697 NFkB conf: inactive

What do the screens show for `Cc1ccc(S(=O)(=O)N2C[C@H]3C(=O)C[C@@H](c4ccccc4)N(S(C)(=O)=O)[C@H]3C[C@H]2c2ccccc2)cc1`?
Shn3 inh set2: inactive

What do the screens show for `Cc1cc(=O)[nH]c2c(C)cc(S(=O)(=O)N3CCCCC3)cc12`?
Jurkat NFkB inh: inactive; Shn3 inh set2: inactive; Gli-Sufu antag: inactive; 697 NFkB inh: 43.4; aSyn UTR inh: inactive; H9c2 TAG inh: inactive; 697 NFkB conf: 36.2

Results for O=C(CSc1ncn[nH]1)Nc1ccc(Cl)c(Cl)c1 ?
Jurkat NFkB inh: inactive; Shn3 inh set2: inactive; Gli-Sufu antag: inactive; 697 NFkB inh: 35.2; aSyn UTR inh: inactive; H9c2 TAG inh: inactive; 697 NFkB conf: inactive

How did CCn1c(=O)cc(OCC(=O)Nc2ccc(OC)c(OC)c2)c2ccccc21 do in these assays?
Jurkat NFkB inh: inactive; Shn3 inh set2: inactive; Gli-Sufu antag: inactive; 697 NFkB inh: 36; aSyn UTR inh: inactive; H9c2 TAG inh: inactive; 697 NFkB conf: 37

How did O=C(CN1CCN(S(=O)(=O)c2ccc(F)c(Cl)c2)CC1)N1CCc2ccccc21 do in these assays?
Jurkat NFkB inh: inactive; Shn3 inh set2: inactive; Gli-Sufu antag: inactive; 697 NFkB inh: inactive; H9c2 TAG inh: inactive

What do the screens show for `CCC(=O)Oc1ccc(C(=O)Nc2ccccc2C(=O)NCC(C)C)cc1`?
Jurkat NFkB inh: inactive; Shn3 inh set2: inactive; Gli-Sufu antag: inactive; 697 NFkB inh: inactive; aSyn UTR inh: inactive; H9c2 TAG inh: inactive

What do the screens show for `CCOC(=O)/C=C(\C)Sc1cc(=O)oc2ccccc12`?
Jurkat NFkB inh: inactive; Shn3 inh set2: inactive; Gli-Sufu antag: inactive; 697 NFkB inh: 35.7; aSyn UTR inh: inactive; H9c2 TAG inh: inactive; 697 NFkB conf: 27.8

How did CCN(CC)CCOC(=O)c1ccc(NC(=O)COc2cc(=O)n(CC)c3ccccc23)cc1 do in these assays?
Jurkat NFkB inh: inactive; Shn3 inh set2: inactive; Gli-Sufu antag: inactive; 697 NFkB inh: 39; aSyn UTR inh: inactive; 697 NFkB conf: 45

Results for Cc1ccc(-c2cc(C(=O)NCCCN3CCOCC3)no2)cc1 ?
Jurkat NFkB inh: inactive; Shn3 inh set2: inactive; Gli-Sufu antag: inactive; 697 NFkB inh: 87; aSyn UTR inh: inactive; 697 NFkB conf: 85

How did O=C(NCCCN1CCOCC1)c1cc(-c2cccs2)on1 do in these assays?
Jurkat NFkB inh: inactive; Shn3 inh set2: inactive; Gli-Sufu antag: inactive; 697 NFkB inh: 48; aSyn UTR inh: inactive; 697 NFkB conf: inactive

How did CCOC(=O)c1[nH]c(C)c(C(=O)NCc2ccc(Cl)cc2)c1C do in these assays?
Jurkat NFkB inh: inactive; Shn3 inh set2: inactive; Gli-Sufu antag: inactive; 697 NFkB inh: inactive; aSyn UTR inh: inactive

Results for Cc1ccc(S(=O)(=O)/C(=C\N(C)C)c2cnc(Cl)s2)cc1 ?
Jurkat NFkB inh: inactive; Shn3 inh set2: inactive; Gli-Sufu antag: inactive; 697 NFkB inh: 36.3; aSyn UTR inh: inactive; H9c2 TAG inh: inactive; 697 NFkB conf: inactive

How did CC(C)(C)c1ccc(/C=C2\SC(=O)N(CCNC(=O)c3cccc(S(=O)(=O)N4CCOCC4)c3)C2=O)cc1 do in these assays?
Jurkat NFkB inh: inactive; Shn3 inh set2: inactive; Gli-Sufu antag: inactive; 697 NFkB inh: inactive; aSyn UTR inh: inactive; 697 NFkB conf: inactive

How did O=C(Nc1ccc(F)cc1)C1CCCN(S(=O)(=O)c2cccc3nonc23)C1 (stereo not drawn) do in these assays?
Jurkat NFkB inh: inactive; Shn3 inh set2: inactive; Gli-Sufu antag: inactive; 697 NFkB inh: inactive; aSyn UTR inh: inactive

Results for COc1ccc(NC(=O)c2cc3c([nH]c4ccccc43)c(C)n2)cc1 ?
Jurkat NFkB inh: inactive; Shn3 inh set2: inactive; Gli-Sufu antag: inactive; 697 NFkB inh: inactive; aSyn UTR inh: inactive

How did O=c1c2cc(NC(=S)NC3CCCC3)ccc2nc2n1CCCCC2 do in these assays?
Jurkat NFkB inh: inactive; Shn3 inh set2: inactive; Gli-Sufu antag: inactive; 697 NFkB inh: inactive; aSyn UTR inh: inactive; H9c2 TAG inh: inactive

Results for CCC1C(=O)N=C(SCC(=O)Nc2ccccc2)NC1=O (stereo not drawn) ?
Jurkat NFkB inh: inactive; Shn3 inh set2: inactive; Gli-Sufu antag: inactive; 697 NFkB inh: inactive; aSyn UTR inh: inactive; H9c2 TAG inh: inactive

Results for CC(C)(C)c1ccc(-c2nnc(SCC(=O)NC3CC3)o2)cc1 ?
Jurkat NFkB inh: inactive; Shn3 inh set2: inactive; Gli-Sufu antag: inactive; 697 NFkB inh: 57; H9c2 TAG inh: inactive; 697 NFkB conf: 39

What do the screens show for `Cc1ccc(CNC(=O)CSc2nc3ccsc3c(=O)n2Cc2ccccn2)cc1`?
Jurkat NFkB inh: inactive; Shn3 inh set2: inactive; Gli-Sufu antag: inactive; 697 NFkB inh: inactive; aSyn UTR inh: inactive; H9c2 TAG inh: inactive

How did N=c1c2c(n(Cc3ccc([N+](=O)[O-])cc3)c3c1CCC3)CCCC2 do in these assays?
Jurkat NFkB inh: inactive; Shn3 inh set2: inactive; Gli-Sufu antag: inactive; 697 NFkB inh: inactive; aSyn UTR inh: inactive; H9c2 TAG inh: inactive

Screening data: PubChem BioAssay, several laboratories
